According to PubChem BioAssay (NCATS):
Inconclusive results are not listed. Calls of active or inactive are those of the source. Calls come from the whole dose curve; as a rule, active = well fitted curve in the direction sought with a large enough effect; inconclusive = small, poorly fitted or top-dose-only effect, or another doubt; inactive = no such curve, though single readings can be large; an effect the other way counts as inactive or inconclusive.

How the values were obtained:
[1] = OV-KATE Cancer Cell Toxicity qHTS against the NCATS CANVASS Library (AID 1347345); details: OV-KATE cells viability, CellTiter-Glo luminescence, 72 h; series mostly up to 76 µM
Procedure, shortened: (§1)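 1000 cells/well; 4 h settle; 11-pnt titration; 72 h, 37 degrees C, 5% CO2; CellTiter-Glo, 15min RT; luminescence read.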

[2] = HPAF-II Cancer Cell Toxicity qHTS against the NCATS CANVASS Library (AID 1347346); details: HPAF-II viability, CellTiter-Glo ATP luminescence, 72 h; series mostly up to 76 µM; note: nearly all actives have a fitted effect of over 55% in size
Procedure, shortened: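 Cytotoxicity read-out was CellTiter-Glo luminescence after 72 h at 37 degrees C exposure of HPAF-II cells (1000/well) to compounds in an 11-point titration.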

[3] = UWB1.289 Cancer Cell Toxicity qHTS against the NCATS CANVASS Library (AID 1347347); details: UWB1.289 viability, CellTiter-Glo luminescence, 72 h; series mostly up to 76 µM; note: nearly all actives have a fitted effect of over 60% in size
Procedure, shortened: as §1

[4] = OV-SAHO Cancer Cell Toxicity qHTS against the NCATS CANVASS Library (AID 1347348); details: OV-SAHO viability, CellTiter-Glo luminescence, 72 h; series mostly up to 76 µM; note: nearly all actives have a fitted effect of over 55% in size
Procedure, shortened: as §1

[5] = Panc-1005 Cancer Cell Toxicity qHTS against the NCATS CANVASS Library (AID 1347349); details: Panc-1005 viability, CellTiter-Glo luminescence, 72 h; series mostly up to 76 µM; note: nearly all actives have a fitted effect of over 60% in size
Procedure, shortened: as §1

[6] = SW1088 Cancer Cell Toxicity qHTS against the NCATS CANVASS Library (AID 1347350); details: SW1088 viability, CellTiter-Glo luminescence, 72 h; series mostly up to 76 µM; note: nearly all actives have a fitted effect of over 75% in size
Procedure, shortened: as §1

[7] = U-118MG Cancer Cell Toxicity qHTS against the NCATS CANVASS Library (AID 1347351); details: U-118MG viability, CellTiter-Glo luminescence, 72 h; series mostly up to 76 µM
Procedure, shortened: as §1

[8] = COV-362 Cancer Cell Toxicity qHTS against the NCATS CANVASS Library (AID 1347352); details: COV-362 viability, CellTiter-Glo luminescence, 72 h; series mostly up to 76 µM
Procedure, shortened: (§2)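 Toxicity was measured as CellTiter-Glo luminescence after 72 h exposure to an 11-point compound series. Compound was added to 1000 cells/well 4 h after seeding.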

[9] = A2780 Cisplatin Sensitive Ovarian Cancer Cell Toxicity qHTS against the NCATS CANVASS Library (AID 1347353); details: A2780 ovarian cancer viability, ATPLite luminescence, 72 h; at 91.4 µM (top of the series) unless noted; note: nearly all actives have a fitted effect of over 60% in size
Procedure, shortened: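 Cisplatin-sensitive A2780 ovarian cells (750/well) received compound in 11 concentrations, and were incubated 72 h at 37 °C. ATP content was measured by ATPLite luminescence; bortezomib served as control.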

[10] = UWB1.289-WTBRCA1 Cancer Cell Toxicity qHTS against the NCATS CANVASS Library (AID 1347354); details: UWB1.289-WTBRCA1 viability, CellTiter-Glo luminescence, 72 h; series mostly up to 76 µM
Procedure, shortened: as §2

[11] = HEK-293 Cancer Cell Toxicity qHTS against the NCATS CANVASS Library (AID 1347355); details: HEK-293 viability, CellTiter-Glo luminescence, 72 h; series mostly up to 91.4 µM; note: nearly all actives have a fitted effect of over 65% in size
Procedure, shortened: as §2

[12] = HPAF-II 24hr Apoptosis Induction qHTS against the NCATS CANVASS Library (AID 1347356); details: HPAF-II caspase-3/7 Caspase-Glo luminescence; series mostly up to 91.4 µM
Procedure, shortened: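 Caspase-Glo 3/7 luminescence, read after 15 min room-temperature development, measures apoptosis in HPAF-II cells treated 24 h at 37 degrees C with an 11-point concentration series; 500 cells/well; doxorubicin control.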

[13] = HEK293 18hr Apoptosis Induction qHTS against the NCATS CANVASS Library (AID 1347357); details: HEK293 caspase-3/7 Caspase-Glo luminescence; series mostly up to 91.4 µM
Procedure, shortened: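 Caspase-3/7 luminescence (DEVD substrate, Caspase-Glo) after 18 h compound exposure of HEK293 cells, 500 cells/well; 11-point series; doxorubicin titration as control.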

[14] = HPAF-II 12hr Apoptosis Induction qHTS against the NCATS CANVASS Library (AID 1347358); details: HPAF-II caspase-3/7 Caspase-Glo luminescence; series mostly up to 91.4 µM
Procedure, shortened: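 Caspase-3/7 activation by DEVD-substrate luminescence (Caspase-Glo 3/7, 15 min, room temperature) after a 12-hour compound exposure in 11 concentrations, of HPAF-II pancreatic cells seeded at 500/well in DMEM with 10% FBS.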

[15] = HEK293 24hr Apoptosis Induction qHTS against the NCATS CANVASS Library (AID 1347359); details: HEK293 caspase-3/7 activation, Caspase-Glo luminescence; series mostly up to 91.4 µM
Procedure, shortened: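 Caspase-3/7 activation measured as luminescence from the DEVD-based Caspase-Glo reagent, 15 min at room temperature, following 24-hour compound treatment of HEK293 cells.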

[16] = HPAF-II 18hr Apoptosis Induction qHTS against the NCATS CANVASS Library (AID 1347360); details: HPAF-II caspase-3/7 luminescence; series mostly up to 91.4 µM
Procedure, shortened: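 Caspase-Glo 3/7 luminescence (DEVD substrate) after 15 min RT; HPAF-II, 500 cells/well, 18 h compound exposure at 37 degrees C, qHTS series; doxorubicin control 0.1nM - 4uM.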

[17] = HEK293 12hr Apoptosis Induction qHTS against the NCATS CANVASS Library (AID 1347361); details: HEK293 caspase-3/7 Caspase-Glo luminescence; series mostly up to 91.4 µM
Procedure, shortened: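 500 HEK293 cells/well; cpds pin-transferred, 11-pt conc series; 12 h, 37 degrees C/5% CO2; Caspase-Glo 3/7 added, 15 min RT dark; luminescence.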

Measured: outcome

COc1ccc2[nH]cc(CCN)c2c1
inactive: [1] | [2] | [3] | [4] | [5] | [6] | [7] | [8] | [9] inactive [at 46.1 µM] | [10] | [11] | [12] | [13] | [14] | [15] | [16] | [17]

O=C1C[C@@H]2OCC=C3CN4CC[C@]56c7ccccc7N1[C@H]5[C@H]2[C@H]3C[C@H]46
inactive: [1] | [2] | [3] | [4] | [5] | [6] | [7] | [8] | [9] | [10] | [11] | [12] | [13] | [14] | [15] | [16] | [17]
